Data published in ChEMBL document CHEMBL1157539, “Thousands of chemical starting points for antimalarial lead identification” (Nature, 2010).

Each compound was assayed on HepG2 (assay: GSK_TCMDC: Percent inhibition of human HepG2 cell line. Test compounds present at 10uM.).
Assay type: functional

SMILES | Inhibition
O=c1cc(NCCCN(Cc2cc3c(Cl)cc(Cl)cc3[nH]2)Cc2cc3c(Cl)cc(Cl)cc3[nH]2)[nH]c2ccccc12 | 23%
Cc1nc2ccc(Nc3nccc(-c4c(-c5cccc(NC(=O)c6c(F)cccc6F)c5)nn5ccccc45)n3)cc2nc1C | 55%
COc1ccc2nc(N(CCCn3ccnc3)C(=O)C=Cc3cccs3)sc2c1.Cl | 8%
Cc1ccc(NC(=O)c2ccc(CN3CCCN(CC4CCCCC4)CC3)cc2)cc1.O=C(O)C(F)(F)F | 41%
CCc1nc(N)nc(N)c1-c1ccccc1 | 53%
CCC(C)NC(=O)CN1CN(c2ccccc2)C2(CCN(C(=O)c3ccc4ccccc4c3)CC2)C1=O (stereo unspecified) | 0%
Cl.Nc1c2ccccc2nc2cc([N+](=O)[O-])ccc12 | 92%
S=c1nc(-c2ccccc2)n2ccsc2n1 | 3%
COc1ccccc1CN1CCC(CNC(=O)c2cc(-c3cccc(C(F)(F)F)c3)cs2)C1.O=C(O)C(F)(F)F (stereo unspecified) | 25%
CC1(C)NC(=N)N=C(NOCC=Cc2ccccc2)N1 | 35%
Fc1ccc2c(NN=CC=Cc3ccccc3)ccnc2c1 | 0%
Cc1cc2c(NC(=O)NC3CCN(Cc4ccc(Cl)c(Cl)c4)CC3)cccc2cn1.Cl | 11%
COc1ccc(Nc2nccc(-c3cccc(NC(=O)c4cc5cc(F)ccc5[nH]4)c3)n2)cc1 | 3%
Cl.Oc1ccccc1CNCC12CC3CC(CC(C3)C1)C2 | 0%
Cl.N#Cc1cccc(-c2ccc(C(=O)Nc3ccc4c(c3)CCN(C3CCC3)CC4)cn2)c1 | 26%
CCCC[C@@H](C(=O)NCc1ccccc1C(F)(F)F)N1C(=O)CCC1C(=O)Nc1ccc([N+](=O)[O-])cc1 (stereo partly specified) | 7%
O=C(NCCCCCN1CCC(c2c[nH]c3ccccc23)CC1)c1ccc(-c2ccccc2)nc1 | 43%
NC1=NC2(CCCCC2)N(OCCCCCCN2C(=O)c3ccccc3C2=O)C(N)=N1 | 20%
Cn1c(NC(=O)CCCCCNC(=O)c2ccc(O)c(-c3ccc(Cl)c(Cl)c3)c2)nc2ccccc21 | 0%
COc1ccc(Cn2ccc3c4c(N)nc(N)nc4ccc32)cc1 | 90%
Cc1ccc(C(=O)NC2CCN(CCNC(=O)Nc3cc(C)nc4ccccc34)CC2)cc1 | 0%
C=CCN1C(=O)C(=Cc2cc(Br)ccc2O)SC1=Nc1ccccc1 | 0%
O=C(NCc1ccc(F)cc1)Nc1cccc(-c2ccc(-c3nc4ccccc4[nH]3)cc2)c1 | 45%
O=c1cc(NCCCNCc2cccc(Oc3ccccc3)c2)[nH]c2ccccc12 | 0%
CCN1CCN(c2ccc(Nc3c4ccccc4nc4ccccc34)cc2)CC1 | 24%
COC(=O)c1ccc2nc(-c3ccc(/C=C/C(=O)NCc4ccc(Cl)c(Cl)c4)cc3)[nH]c2c1 | 13%
